Results on ten molecules are retold here after PubChem BioAssay (Tox21).

Test [1] can be described thus: qHTS assay to identify small molecule agonists of the estrogen receptor alpha (ER-alpha) signaling pathway in the presence of an antagonist - cell viability counter screen (AID 1259386).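 Also: cells exposed to compounds for 22 h at 37 °C before the viability read; nearly all actives have a fitted effect of over 30% in size.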 Also: potency is read from the fitted curve at half-maximal effect. In short, it runs like this:
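Read-out: CellTiter-Fluor fluorescence after 1hr reagent incubation, measured in the same wells as the luciferase readout. VM7Luc4E2 cells were exposed to 15 compound concentrations with 10.0nM ICI-182,780 for 22hr at 37C.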

For test [2], the target named is Progesterone receptor (Homo sapiens) (UniProt P06401). Description: qHTS assay to identify small molecule antagonists of the progesterone receptor (PR) signaling pathway (AID 1346795; active = well fitted inhibition curve with a large enough effect in the signal ratio in the repeat runs, not every such curve was filed as active; the % refers to the signal ratio; also: potency is read from the fitted curve at half-maximal effect). In short, it runs like this:
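Inhibition of R5020-induced (1 nM final) beta-lactamase reporter signal in PR-UAS-bla HEK293T cells was scored by FRET fluorescence after overnight (16 hr) compound treatment.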

A short description of test [3]: qHTS assay to identify small molecule antagonists of the progesterone receptor (PR) signaling pathway - cell viability counter screen (AID 1346798). Also: series mostly up to about 92 µM; nearly all actives have a fitted effect of over 50% in size. An outline of the steps:
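ATP content as viability readout: CellTiter-Glo luminescence, 30 min room temperature, in PR-UAS-bla HEK293T cells after 16 hr compound/R5020 treatment at 37C and 5% CO2.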

The nature of test [4]: qHTS assay to identify small molecule agonists of the progesterone receptor (PR) signaling pathway - cell viability counter screen (AID 1346799; calls by dose curve; also: nearly all actives have a fitted effect of over 45% in size). An outline of the steps: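 Cytotoxicity in PR-bla HEK293T cells: 16 h compound, 37C; CellTiter-Glo added post-FRET read; luminescence after 30 min RT.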
Test [5] in a line: qHTS assay to identify small molecule antagonists of the TGF-beta/Smad signaling pathway - cell viability counter screen (AID 1346824). Also: nearly all actives have a fitted effect of over 50% in size. In short, it runs like this:
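Cytotoxicity counter-screen run in the same wells as the beta-lactamase Smad reporter read: CellTiter-Glo luminescence after 30 min at room temperature. HEK 293T SBE-bla cells had 5 hr compound exposure at 37 C with TGF-beta1 (0.25 ng/mL stock).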

The nature of test [6]: qHTS assay to identify small molecule agonists of the TGF-beta/Smad signaling pathway - cell viability counter screen (AID 1346829). Also: top concentration of the series differs between compounds; nearly all actives have a fitted effect of over 45% in size. In short, it runs like this:
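Luminescence from CellTiter-Glo, read after a 30 min room-temperature incubation, gives cell viability of SBE-bla HEK 293T cells treated 5 hr with compounds at 37 C.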

Test [7] can be described thus: qHTS assay to identify small molecule agonists of the TGF-beta/Smad signaling pathway (AID 1346859; active = well fitted activation curve with a large enough effect in the signal ratio in the repeat runs, not every such curve was filed as active; the % refers to the signal ratio; also: series mostly up to about 77 µM). In short, it runs like this: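 Stable Smad binding element-beta-lactamase HEK 293T cells; 5 hr compound exposure at 37 C under 5% CO2; 2 hr room-temperature substrate step; fluorescence excited at 405 nm, collected at 460 nm and 530 nm.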
Test [8] concerns the target Thyrotropin-releasing hormone receptor (Homo sapiens) (UniProt P34981). As to the kind of experiment: qHTS assay to identify small molecule antagonists of the thyrotropin-releasing hormone receptor (TRHR) signaling pathway (AID 1346877; active = well fitted inhibition curve with a large enough effect in the repeat runs, not every such curve was filed as active; also: series mostly up to about 51 µM). In short, it runs like this: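 HEK293/TRHR cells, 18 h, 37 °C; Ca2+ dye 2 h; cpd 5 min RT; TRH 1 nM final; fluorescence read 3 min, 1 s intervals; 15 concs, triplicate.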

Test [9] shares this target. As to the kind of experiment: qHTS assay to identify small molecule agonists of the thyrotropin-releasing hormone receptor (TRHR) signaling pathway (AID 1346891; calls by dose curve;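 also: HEK293 cells expressing TRHR with calcium dye readout; series mostly up to about 58 µM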). An outline of the steps:
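In 1536-format, 1500 TRHR-Hek293 cells per well grew 18 h, took up calcium dye for 2 h at 37 °C, received compound, and were read kinetically; 15-point titrations, triplicates.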

The nature of test [10]: Human pregnane X receptor (PXR) small molecule agonists, qHTS cell viability counter screen (AID 1346977). Also: nearly all actives have a fitted effect of over 50% in size. An outline of the steps: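 Readout is CellTiter-Fluor fluorescence from PXR-Luc HepG2 cells. Plated cells rested 5hr, then were treated with compounds for 24hr at 37C and 5% CO2, with reagent present during the last hour.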
Test [11] can be described thus: Caspase-3/7 induction in HepG2 cells by small molecules, qHTS assay (AID 1346978). Also: nearly all actives have a fitted effect of over 15% in size. An outline of the steps:
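Caspase-3/7 induction was measured by Caspase-Glo 3/7 luminescence (30 min, room temperature) after a 17 hr compound exposure of wild-type HepG2 cells seeded at 2,000 per well and pre-incubated 5 hr.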

Test [12] is described as follows: Caspase-3/7 induction in CHO-K1 cells by small molecules, qHTS cell viability counter screen (AID 1346979). Also: nearly all actives have a fitted effect of over 35% in size. Also: potency is read from the fitted curve at half-maximal effect. In short, it runs like this:
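To flag cytotoxic compounds, treated CHO-K1 wild-type cells were given CellTiter-Fluor at 16hr and read fluorescently after 1hr at 37C; the caspase-3/7 luminescence was measured in these same wells.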

Test [13] can be described thus: Caspase-3/7 induction in CHO-K1 cells by small molecules, qHTS assay (AID 1346980). Also: nearly all actives have a fitted effect of over 15% in size. An outline of the steps: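 Luminescent Caspase-Glo 3/7 read (30min, room temperature) quantified apoptosis induction. Cells were wild-type CHO-K1, treated with compound for 17hr at 37 C and 5% CO2.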
Test [14] addresses Nuclear receptor subfamily 1 group I member 2 (Homo sapiens) (UniProt O75469). Description: Human pregnane X receptor (PXR) small molecule agonists, qHTS assay (AID 1346982). Also: nearly all actives have a fitted effect of over 35% in size. Also: potency is read from the fitted curve at half-maximal effect. An outline of the steps: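 HepG2 PXR-Luc reporter line, 5% charcoal-stripped FBS; 5 hr pre-incubation, compound (DMSO) 24 hr at 37 C/5% CO2; ONE-Glo 30 min RT; luminescence read-out.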
The target of test [15] is Acetylcholinesterase (Homo sapiens) (UniProt P22303). As to the kind of experiment: Acetylcholinesterase (AChE) small molecule antagonists: colormetric cell-based qHTS assay (AID 1347395; calls by dose curve; also: nearly all actives have a fitted effect of over 30% in size; also: potency is read from the fitted curve at half-maximal effect). In short, it runs like this:
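Neuroblastoma line SH-SY5Y supplied the enzyme; cells were preincubated with compound for 30 min at 37 C and 5% CO2. Acetylthiocholine with DTNB was then added for 90 min at 37 C, and thiocholine was measured by colour.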

Test [16] addresses Progesterone receptor (Homo sapiens) (UniProt P06401). As to the kind of experiment: qHTS assay to identify small molecule agonists of the progesterone receptor (PR) signaling pathway (AID 1346784; calls by dose curve; also: nearly all actives have a fitted effect of over 30% in size). In short, it runs like this: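 Using charcoal-stripped serum (2%) to limit endogenous steroids, PR-UAS-bla HEK 293T cells received compounds for 16 hr at 37C after 6 hr plating; beta-lactamase FRET fluorescence was recorded following 2 hr substrate loading at room temperature.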

A short description of test [17]: Caspase-3/7 induction in HepG2 cells by small molecules, qHTS cell viability counter screen (AID 1346981). Also: series mostly up to about 92 µM; nearly all actives have a fitted effect of over 30% in size. In short, it runs like this: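 Fluorescence read-out of live-cell protease activity (CellTiter-Fluor) after 1 hr with reagent. This was measured in the same wells as the caspase-3/7 luminescence, on HepG2 cells exposed to DMSO-dissolved compounds for 16 hr at 37 C.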

Test [18] concerns the target Nuclear receptor subfamily 1 group I member 2 (Rattus norvegicus) (UniProt Q9R1A7). Description: Rat pregnane X receptor (rPXR) activation by small molecules, qHTS assay (AID 1346983). Also: nearly all actives have a fitted effect of over 20% in size. The following applies: rPXR luciferase reporter cells, One-Glo luminescence, 24 h; max activation: stronger effect = higher value. An outline of the steps: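 Luminescent readout (One-Glo luciferase, 30 min room temperature) followed 24 hr compound treatment at 37 C of rPXR cells plated 2,000 per well and preincubated 5hr; qHTS format with compounds delivered in DMSO.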

Test [19] addresses Nuclear receptor subfamily 1 group I member 2 (Homo sapiens) (UniProt O75469). Description: CYP3A4 induction through human pregnane X receptor (PXR) by small molecules, qHTS assay (AID 1346984). Also: nearly all actives have a fitted effect of over 40% in size. In short, it runs like this:
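HepG2-derived DPX-2 line carrying PXR plus a CYP3A4-promoter luciferase reporter; cells plated 5 hr, compound-exposed 24 hr at 37C. CYP3A4 activity probed with 3uM (final) Luciferin-IPA for 3hr, then luciferase read after One-Glo.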

The target is the same in test [20]. As to the kind of experiment: Human pregnane X receptor (PXR) activation by small molecules, qHTS assay (AID 1346985). Also: nearly all actives have a fitted effect of over 40% in size. An outline of the steps:
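DPX-2 cells (HepG2 co-transfected with a PXR response element and a CYP3A4-promoter luciferase construct) were seeded at 2,000 per well, rested 5 hr at 37C, then exposed to DMSO-dissolved compounds for 24 hr. Activation was read as luciferase luminescence.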

Unmarked numbers belong to inactive results. Results filed as inconclusive are left out. Active and inactive are the calls of the source. Unless noted, calls follow the shape of the dose curve; as a rule, active = well fitted curve in the direction sought with a large enough effect in the repeat runs; inconclusive = weak or mixed curves; inactive = no such curve, though single readings can be large; an effect the other way counts as inactive or inconclusive.
% is scaled to controls: 0 for no effect and ±100 for the full control effect.

Acetylcholinesterase (Homo sapiens), sequence (P22303 whole entry, looked up): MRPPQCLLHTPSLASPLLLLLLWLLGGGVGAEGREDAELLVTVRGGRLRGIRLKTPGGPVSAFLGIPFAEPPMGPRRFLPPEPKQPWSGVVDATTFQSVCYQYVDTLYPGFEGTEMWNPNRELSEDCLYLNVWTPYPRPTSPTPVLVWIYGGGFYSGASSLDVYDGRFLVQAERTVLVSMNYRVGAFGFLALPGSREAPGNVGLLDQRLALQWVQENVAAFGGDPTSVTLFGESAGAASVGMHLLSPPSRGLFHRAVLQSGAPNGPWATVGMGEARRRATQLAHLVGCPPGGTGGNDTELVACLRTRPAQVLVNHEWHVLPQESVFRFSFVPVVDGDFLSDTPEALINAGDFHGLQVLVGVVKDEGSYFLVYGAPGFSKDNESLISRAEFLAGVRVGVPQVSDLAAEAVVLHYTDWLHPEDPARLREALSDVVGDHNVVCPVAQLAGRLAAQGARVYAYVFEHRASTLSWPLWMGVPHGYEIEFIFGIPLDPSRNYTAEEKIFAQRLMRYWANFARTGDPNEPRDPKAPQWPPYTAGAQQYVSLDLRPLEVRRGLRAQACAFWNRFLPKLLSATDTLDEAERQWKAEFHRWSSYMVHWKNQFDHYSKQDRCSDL
Nuclear receptor subfamily 1 group I member 2 (Rattus norvegicus), sequence (Q9R1A7 whole entry, looked up): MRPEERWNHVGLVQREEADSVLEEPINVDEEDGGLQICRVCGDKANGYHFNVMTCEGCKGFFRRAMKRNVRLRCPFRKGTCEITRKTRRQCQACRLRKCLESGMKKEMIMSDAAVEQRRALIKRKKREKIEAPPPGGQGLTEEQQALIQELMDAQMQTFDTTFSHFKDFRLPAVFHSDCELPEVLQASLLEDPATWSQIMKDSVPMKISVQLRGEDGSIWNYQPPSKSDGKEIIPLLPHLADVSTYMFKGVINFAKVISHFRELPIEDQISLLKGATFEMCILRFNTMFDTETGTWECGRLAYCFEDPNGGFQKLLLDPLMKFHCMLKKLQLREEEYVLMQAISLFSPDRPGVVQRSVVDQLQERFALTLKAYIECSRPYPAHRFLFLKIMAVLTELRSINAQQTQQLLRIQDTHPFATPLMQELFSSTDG
Thyrotropin-releasing hormone receptor (Homo sapiens), sequence (P34981 whole entry, looked up): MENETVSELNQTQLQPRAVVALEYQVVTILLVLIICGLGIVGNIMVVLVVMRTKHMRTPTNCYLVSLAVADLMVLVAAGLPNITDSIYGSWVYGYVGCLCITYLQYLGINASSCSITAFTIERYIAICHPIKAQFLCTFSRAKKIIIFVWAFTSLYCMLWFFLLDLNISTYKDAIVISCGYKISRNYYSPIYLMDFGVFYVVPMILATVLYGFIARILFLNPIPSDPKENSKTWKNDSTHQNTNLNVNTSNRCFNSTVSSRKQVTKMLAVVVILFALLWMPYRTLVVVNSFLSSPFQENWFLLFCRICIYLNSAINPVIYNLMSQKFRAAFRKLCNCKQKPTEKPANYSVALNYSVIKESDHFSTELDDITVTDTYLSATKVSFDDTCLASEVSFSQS
Progesterone receptor (Homo sapiens), sequence (P06401 whole entry, looked up): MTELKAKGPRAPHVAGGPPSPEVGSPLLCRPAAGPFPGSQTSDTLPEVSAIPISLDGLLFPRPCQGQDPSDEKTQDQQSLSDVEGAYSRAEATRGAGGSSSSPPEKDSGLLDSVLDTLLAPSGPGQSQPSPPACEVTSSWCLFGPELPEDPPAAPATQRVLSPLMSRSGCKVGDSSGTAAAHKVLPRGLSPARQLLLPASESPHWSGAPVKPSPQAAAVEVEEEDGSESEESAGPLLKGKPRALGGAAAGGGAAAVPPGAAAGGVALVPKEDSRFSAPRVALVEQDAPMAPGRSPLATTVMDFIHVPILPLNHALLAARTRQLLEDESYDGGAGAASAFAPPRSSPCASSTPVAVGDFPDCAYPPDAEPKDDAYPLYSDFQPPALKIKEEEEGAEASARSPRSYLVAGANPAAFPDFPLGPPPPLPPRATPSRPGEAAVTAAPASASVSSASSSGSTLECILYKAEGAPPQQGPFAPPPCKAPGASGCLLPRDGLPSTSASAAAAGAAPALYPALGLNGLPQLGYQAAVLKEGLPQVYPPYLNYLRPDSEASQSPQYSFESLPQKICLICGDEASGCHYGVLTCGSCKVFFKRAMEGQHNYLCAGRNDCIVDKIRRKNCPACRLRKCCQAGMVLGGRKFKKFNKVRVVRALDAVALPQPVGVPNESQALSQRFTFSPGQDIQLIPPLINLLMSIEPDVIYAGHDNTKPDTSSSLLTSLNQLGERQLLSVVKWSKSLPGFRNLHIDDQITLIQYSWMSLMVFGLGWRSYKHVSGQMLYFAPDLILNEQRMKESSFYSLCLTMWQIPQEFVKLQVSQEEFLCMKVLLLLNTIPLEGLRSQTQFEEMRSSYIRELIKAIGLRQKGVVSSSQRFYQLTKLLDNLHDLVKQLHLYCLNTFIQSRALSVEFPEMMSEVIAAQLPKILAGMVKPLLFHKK
Nuclear receptor subfamily 1 group I member 2 (Homo sapiens), sequence (O75469 whole entry, looked up): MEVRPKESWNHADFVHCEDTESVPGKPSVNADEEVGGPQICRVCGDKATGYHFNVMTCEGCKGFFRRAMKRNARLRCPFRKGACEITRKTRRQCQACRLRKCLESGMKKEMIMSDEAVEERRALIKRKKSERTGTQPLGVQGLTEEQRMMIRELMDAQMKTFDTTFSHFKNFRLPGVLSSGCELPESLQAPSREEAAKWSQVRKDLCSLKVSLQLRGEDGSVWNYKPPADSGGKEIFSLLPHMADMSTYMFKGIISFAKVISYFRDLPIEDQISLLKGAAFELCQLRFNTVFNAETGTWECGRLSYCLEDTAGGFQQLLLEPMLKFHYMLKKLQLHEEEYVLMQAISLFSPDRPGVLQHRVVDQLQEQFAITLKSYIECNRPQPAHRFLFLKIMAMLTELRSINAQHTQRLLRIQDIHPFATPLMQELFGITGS

Regarding `Cc1cnc[nH]1`, the Potency entry in [1], in test [2], in test [3], in test [4], in [5] and in test [10] was “inactive” in each case. Also, the Potency result in [11], in test [12], in test [13], in [14] and in test [15] was “inactive” throughout. Also, the call in test [6], in [7], in [8] and in test [9] was inactive.

As to `CC(C1CC1)C(O)(Cn1cncn1)c1ccc(Cl)cc1` (configuration not stated), the Potency result in [1], in test [16], in test [3], in [5], in test [10] and in test [11] was “inactive” in each case. For the same molecule, the Potency entry in test [12], in test [13], in test [17] and in [15] was “inactive” each time. Besides, the molecule was classed as inactive in [6], in [7] and in test [8]. The Potency in [14] was 27.1 µM (active).

In the case of `Nc1c(Br)cc([N+](=O)[O-])cc1[N+](=O)[O-]`, the Potency in test [1] was 31 µM (active); in test [2] it was 27.6 µM (active); in [12], 55.1 µM (active); in test [14], 55.1 µM (active); in [15] it was 36 µM (active). Further, the Potency entry in test [3], in [4], in test [5], in test [11] and in test [13] was “inactive” each time. Also, the molecule was classed as inactive in test [6], in test [7] and in test [8].

Turning to `CCNc1nc(NC(C)C)nc(OC)n1`, the Potency entry in [1], in test [3], in test [4], in [5], in [10] and in test [11] was “inactive” throughout. In addition, the Potency entry in test [12], in test [13], in [17] and in test [15] was “inactive” in each case. Moreover, the molecule was called inactive in [6], in [7], in test [8] and in test [9]. Also, the Potency in test [14] is 27.3 µM (active).

For the molecule `CCN(Cc1ccc(Cl)nc1)/C(=C/[N+](=O)[O-])NC`, the Potency entry in test [1], in test [3], in [4], in test [5], in test [10] and in test [11] was “inactive” in each case. The Potency result in test [12], in [13], in test [14], in test [19], in test [20] and in test [15] was “inactive” in each case. Also, the result in [6], in test [7], in test [8] and in test [9] was inactive. In [18], the max activation is -0.716%.

Regarding `Cc1coc2c1CCC(C)C2` (configuration not stated), the Potency entry in test [1], in test [3], in test [4], in test [5], in test [10] and in [11] was “inactive” each time. The Potency entry in test [12], in test [13], in test [17] and in test [15] was “inactive” each time. Besides, the molecule was called inactive in test [6] and in test [7]. In addition, the Potency in [14] was 17.8 µM (active).

With `COc1cc2c(cc1OC)[C@@]13CCN4CC5=CCO[C@H]6CC(=O)N2[C@H]1[C@H]6[C@H]5C[C@H]43`, the Potency entry in [16], in test [2], in test [3], in test [4], in test [5] and in [10] was “inactive” in each case. For the same molecule, the Potency entry in test [11], in test [12], in [13], in test [17], in test [19] and in test [15] was “inactive” throughout. The call in test [6], in test [7] and in test [8] was inactive. Moreover, the Potency in [14] is 21.7 µM (active). Further, in [18], the max activation is -4.15%.

For the molecule `CNC(=O)N(C)c1nc2ccccc2s1`, the Potency result in [1], in [3], in test [4], in [5], in [10] and in test [11] was “inactive” in each case. In addition, the Potency entry in test [12], in test [13], in test [17] and in test [15] was “inactive” each time. The molecule was classed as inactive in [6], in [7] and in test [8]. In addition, the Potency in test [14] is 30.6 µM (active).

Take `CN1CCC(O)(c2ccc(F)cc2)C(C(=O)c2ccc(F)cc2)C1` (configuration not stated): the Potency entry in test [1], in test [3], in test [4], in [5], in test [11] and in [12] was “inactive” throughout. Moreover, the Potency entry in [13], in test [19], in [20] and in test [15] was “inactive” throughout. Besides, the call in [6], in test [7] and in [8] was inactive. Also, the Potency in test [14] was 13.3 µM (active). Besides, the max activation in test [18] was -0.751%.

Turning to `OC(c1ccccc1)(c1ccccc1)C1CCNCC1`, the Potency result in [16], in [2], in test [3], in test [4], in test [5] and in test [10] was “inactive” throughout. Besides, the Potency entry in test [11], in [12], in test [13], in test [17], in [14] and in test [19] was “inactive” each time. In addition, the Potency entry in [20] and in test [15] was “inactive” throughout. Also, the molecule was called inactive in test [6], in test [7], in [8] and in test [9]. For the same molecule, in test [18], the max activation was -4.65%.
